PubChem BioAssay (NCATS)
Where “and” joins values, the source holds several entries; their conditions need not be identical. Equal values may be shown once. Results filed as inconclusive are left out. Calls of active or inactive are those of the source. Calls follow the shape of the dose curve; as a rule, active = well fitted inhibition curve with a large enough effect; inconclusive = small, poorly fitted or top-dose-only effect; inactive = flat fitted curve, though single readings scatter.

Columns and labels:
ECU = experiment: qHTS profiling for inhibitors of Plasmodium falciparum proliferation (AID 504749);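 also: 0% = DMSO vehicle and full inhibition = artemisinin control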; details: P. falciparum in erythrocytes, SYBR Green DNA, 72 h; series mostly up to 28.7 µM
Summary of the method: (§1)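 In a 72 h erythrocytic culture (37 C, humidified, 5% CO2) at 2.5% hematocrit and 0.3% starting parasitemia, compounds were tested; SYBR Green I in detergent lysis buffer stained parasite DNA overnight.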

FAB9 = experiment: as above; details: P. falciparum in erythrocytes, SYBR Green DNA, 72 h; series mostly up to 28.7 µM
Summary of the method: as §1

GB4 = experiment: as above; details: P. falciparum in erythrocytes, SYBR Green DNA, 72 h; series mostly up to 28.7 µM
Summary of the method: as §1

HB3 = experiment: as above; details: P. falciparum in erythrocytes, SYBR Green DNA, 72 h; series mostly up to 28.7 µM
Summary of the method: as §1

ICS = experiment: as above; details: P. falciparum in erythrocytes, SYBR Green DNA, 72 h; series mostly up to 28.7 µM
Summary of the method: as §1

JCK = experiment: as above; details: P. falciparum in erythrocytes, SYBR Green DNA, 72 h; series mostly up to 28.7 µM
Summary of the method: as §1

N140 = experiment: as above; details: P. falciparum in erythrocytes, SYBR Green DNA, 72 h; series mostly up to 28.7 µM
Summary of the method: as §1

P93_24 = experiment: as above; details: P. falciparum in erythrocytes, SYBR Green DNA, 72 h; series mostly up to 28.7 µM
Summary of the method: as §1

P94_40 = experiment: as above; details: P. falciparum in erythrocytes, SYBR Green DNA, 72 h; series mostly up to 28.7 µM
Summary of the method: as §1

PAD = experiment: as above; details: P. falciparum in erythrocytes, SYBR Green DNA, 72 h; series mostly up to 28.7 µM
Summary of the method: as §1

PC15 = experiment: as above; details: P. falciparum in erythrocytes, SYBR Green DNA, 72 h; series mostly up to 28.7 µM
Summary of the method: as §1

PC26 = experiment: as above; details: P. falciparum in erythrocytes, SYBR Green DNA, 72 h; series mostly up to 28.7 µM
Summary of the method: as §1

PC49 = experiment: as above; details: P. falciparum in erythrocytes, SYBR Green DNA, 72 h; series mostly up to 28.7 µM
Summary of the method: as §1

SC27B = experiment: as above; details: P. falciparum in erythrocytes, SYBR Green DNA, 72 h; series mostly up to 28.7 µM
Summary of the method: as §1

TAB109 = experiment: as above; details: P. falciparum in erythrocytes, SYBR Green DNA, 72 h; series mostly up to 28.7 µM
Summary of the method: as §1

TAB113 = experiment: as above; details: P. falciparum in erythrocytes, SYBR Green DNA, 72 h; series mostly up to 28.7 µM
Summary of the method: as §1

TAB165 = experiment: as above; details: P. falciparum in erythrocytes, SYBR Green DNA, 72 h; series mostly up to 28.7 µM
Summary of the method: as §1

W2 = experiment: as above; details: P. falciparum in erythrocytes, SYBR Green DNA, 72 h; series mostly up to 28.7 µM
Summary of the method: as §1

CRL-7250 = normal cell line; experiment: Cytotoxic Profiling of Annotated Libraries Using Quantitative High-Throughput Screening (AID 1296008); details: Five cell lines viability, CellTiter-Glo ATP luminescence, 48-72 h; max response: active compounds read low; as to max response: % is scaled to controls: 0 for no effect and ±100 for the full control effect
Summary of the method: (§2)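 Cytotoxicity was measured as CellTiter-Glo ATP luminescence, read after 10 min at room temperature. Compound treatment of the cells lasted 48 or 72 hr at 37 degrees Celsius in a qHTS format.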

HEK293 = experiment: as above; details: Five cell lines viability, CellTiter-Glo ATP luminescence, 48-72 h; max response: active compounds read low
Summary of the method: as §2
Also: nearly all actives have a fitted effect of over 60% in size.

CCC(=O)c1c(O)cc(O)cc1O
inactive: Potency (ECU) | Potency (FAB9) | Potency (GB4) | Potency (HB3) | Potency (ICS) | Potency (JCK) | Potency (N140) | Potency (P93_24) | Potency (P94_40) | Potency (PAD) | Potency (PC15) | Potency (PC26) | Potency (PC49) | Potency (SC27B) | Potency (TAB109) | Potency (TAB113) | Potency (TAB165) | Potency (W2) | max response (CRL-7250) 1.93% | outcome (HEK293)

O=c1ccc2ccccc2o1
inactive: Potency (ECU) | Potency (FAB9) | Potency (GB4) | Potency (HB3) | Potency (ICS) | Potency (JCK) | Potency (N140) | Potency (P93_24) | Potency (P94_40) | Potency (PAD) | Potency (PC15) | Potency (PC26) | Potency (PC49) | Potency (SC27B) | Potency (TAB109) | Potency (TAB113) | Potency (TAB165) | Potency (W2) | outcome (CRL-7250) | outcome (HEK293)

CC(C)(C)NC(=O)[C@@H]1CN(Cc2cccnc2)CCN1C[C@@H](O)C[C@@H](Cc1ccccc1)C(=O)N[C@H]1c2ccccc2C[C@H]1O
inactive: max response (CRL-7250) -1.33% and -2.61% | max response (HEK293) 3.56% | outcome (HEK293)

Cc1c(N(C)CS(=O)(=O)O)c(=O)n(-c2ccccc2)n1C
inactive: Potency (ECU) | Potency (FAB9) | Potency (GB4) | Potency (HB3) | Potency (ICS) | Potency (JCK) | Potency (N140) | Potency (P93_24) | Potency (P94_40) | Potency (PAD) | Potency (PC15) | Potency (PC26) | Potency (PC49) | Potency (SC27B) | Potency (TAB109) | Potency (TAB113) | Potency (TAB165) | Potency (W2) | outcome (CRL-7250) | outcome (HEK293)

COc1c2occc2c(OC)c2c(=O)cc(C)oc12
inactive: Potency (ECU) | Potency (FAB9) | Potency (GB4) | Potency (HB3) | Potency (ICS) | Potency (JCK) | Potency (N140) | Potency (P93_24) | Potency (P94_40) | Potency (PAD) | Potency (PC15) | Potency (PC26) | Potency (PC49) | Potency (SC27B) | Potency (TAB109) | Potency (TAB113) | Potency (TAB165) | Potency (W2) | outcome (CRL-7250) | max response (HEK293) -0.27%
